Experiment in all cases: qHTS profiling for inhibitors of Plasmodium falciparum proliferation (AID 504749); further: nearly all actives have a fitted effect of over 60% in size
What all share (settings): P. falciparum in erythrocytes, SYBR Green DNA, 72 h; series mostly up to 28.7 µM

One assay concerns ATS95. The method, boiled down:
(§1)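 Quantitative HTS: compounds pinned into medium, infected erythrocytes added (0.3% parasitemia, 2.5% hematocrit), 72 h culture at 37 C under 5% CO2. Saponin/Triton lysis with SYBR Green I, overnight RT, then fluorescence read.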

For another assay, the system named is C2A. The method, boiled down: as §1
In a further assay the test system is CP185. The method, boiled down:
as §1

A further assay has as its system CP191. The method, boiled down: as §1
In another assay the test system is CP192. The method, boiled down:
as §1

A further assay concerns CP194. The method, boiled down:
as §1

For another assay, the system named is CP201. The method, boiled down:
as §1

The next assay deals with CP203. The method, boiled down:
as §1

Another assay deals with CP211. The method, boiled down: as §1
A further assay relates to CP215. The method, boiled down: as §1
Another assay concerns CP217. The method, boiled down: as §1
The next assay has as its system CP237. The method, boiled down: as §1
A further assay relates to CP238. The method, boiled down: as §1
Another assay has as its system CP247. The method, boiled down:
as §1

Another assay concerns CP250. The method, boiled down: as §1
A further assay relates to CP252. The method, boiled down:
as §1

The test system of the next assay is CP256. The method, boiled down:
as §1

For another assay, the system named is CP260. The method, boiled down:
as §1

Another assay concerns CP262. The method, boiled down:
as §1

For another assay, the system named is CP265. The method, boiled down:
as §1

The structures appear in SMILES notation. Results filed as inconclusive are left out. Activity calls are given as the source filed them. The call rests on the fitted dose curve; in most records, active means well fitted inhibition curve with a large enough effect; inconclusive means small, poorly fitted or top-dose-only effect; inactive means flat fitted curve, though single readings scatter.
Potency means the concentration at half of the fitted maximal effect.

Regarding `O=C(O)Cc1ccc(CCNS(=O)(=O)c2ccc(Cl)cc2)cc1`, the Potency entry in the assay with ATS95, in the assay with C2A, with CP185, in the assay with CP203, in the assay on CP215 and in the assay with CP237 was “inactive” each time. Besides, the Potency entry in the assay on CP238, with CP247, in the assay with CP250, in the assay with CP260 and in the assay with CP265 was “inactive” in each case. Also, the result with CP191, in the assay with CP192, in the assay with CP194, in the assay on CP201, in the assay with CP211 and with CP217 was inactive. The result in the assay on CP252, in the assay with CP256 and in the assay on CP262 was inactive.

As to `CC(C)CCOC(=O)c1ccc(N(C)C)cc1`, the Potency result in the assay with ATS95, in the assay with C2A, in the assay with CP185, in the assay on CP203, in the assay with CP215 and in the assay with CP237 was “inactive” throughout. Further, the Potency entry in the assay on CP238, in the assay on CP247, in the assay with CP250, in the assay on CP260 and with CP265 was “inactive” throughout. Further, the call with CP191, in the assay on CP192, in the assay on CP194, in the assay on CP201, in the assay on CP211 and in the assay on CP217 was inactive. The compound was called inactive in the assay with CP252, in the assay with CP256 and with CP262.

For `OC[C@@H](O)[C@@H](O)[C@H](O)[C@H](O)CO`, the Potency entry in the assay on ATS95, in the assay on C2A, with CP185, with CP203, with CP215 and in the assay on CP237 was “inactive” in each case. Besides, the Potency result in the assay with CP238, in the assay on CP247, in the assay with CP250, in the assay on CP260 and in the assay on CP265 was “inactive” each time. Further, the outcome in the assay on CP191, with CP192, in the assay with CP194, in the assay on CP201, with CP211 and with CP217 was inactive. Besides, the compound was called inactive with CP252, in the assay with CP256 and in the assay with CP262.

For `O=C(CCBr)N1CCN(C(=O)CCBr)CC1`, the Potency entry in the assay with ATS95, with C2A, with CP185, with CP203, in the assay with CP215 and in the assay on CP237 was “inactive” in each case. The Potency result with CP238, in the assay on CP247, in the assay with CP250, in the assay with CP260 and in the assay on CP265 was “inactive” throughout. Moreover, the call in the assay with CP191, with CP192, with CP194, in the assay on CP201, with CP211 and with CP217 was inactive. Besides, the compound was called inactive in the assay on CP252, in the assay on CP256 and with CP262.

With `Nc1ncnc2c1ncn2[C@@H]1O[C@H](COP(=O)(O)O)[C@@H](O)[C@H]1O`, the Potency entry in the assay with ATS95, in the assay with C2A, in the assay with CP185, in the assay on CP203, in the assay on CP215 and in the assay with CP237 was “inactive” in each case. The Potency result with CP238, in the assay on CP247, in the assay on CP250, with CP260 and in the assay on CP265 was “inactive” each time. Moreover, the compound was called inactive in the assay on CP191, with CP192, in the assay on CP194, in the assay with CP201, in the assay on CP211 and in the assay with CP217. For the same compound, the compound was called inactive with CP252, with CP256 and in the assay on CP262.

On to `O=C(/C=C/c1ccccc1)OCc1ccccc1`, for which the Potency entry with ATS95, in the assay on C2A, with CP185, in the assay on CP203, in the assay with CP215 and in the assay with CP237 was “inactive” in each case. Besides, the Potency entry in the assay with CP238, in the assay with CP247, in the assay on CP250, in the assay with CP260 and in the assay with CP265 was “inactive” throughout. For the same compound, the outcome in the assay on CP191, in the assay with CP192, with CP194, in the assay on CP201, in the assay with CP211 and with CP217 was inactive. In addition, the call in the assay on CP252, in the assay with CP256 and in the assay on CP262 was inactive.

In the case of `OCc1ccc(Cl)cc1Cl`, the Potency result with ATS95, in the assay with C2A, with CP185, in the assay on CP203, in the assay on CP215 and in the assay with CP237 was “inactive” each time. The Potency entry with CP238, in the assay on CP247, in the assay with CP250, with CP260 and with CP265 was “inactive” each time. The result with CP191, with CP192, in the assay on CP194, in the assay on CP201, in the assay on CP211 and in the assay on CP217 was inactive. The outcome in the assay with CP252, with CP256 and in the assay with CP262 was inactive.

Turning to `Cc1cccc(C(=O)O)c1O`, the Potency entry with ATS95, in the assay with C2A, in the assay with CP185, in the assay with CP203, in the assay with CP215 and in the assay on CP237 was “inactive” throughout. Also, the Potency result with CP238, with CP247, in the assay with CP250, in the assay on CP260 and in the assay with CP265 was “inactive” throughout. The compound was called inactive with CP191, with CP192, in the assay on CP194, with CP201, in the assay with CP211 and with CP217. Besides, the call in the assay with CP252, with CP256 and in the assay with CP262 was inactive.

Regarding `O=C(O)COC(=O)Cc1ccccc1Nc1c(Cl)cccc1Cl`, the Potency entry in the assay with ATS95, in the assay with C2A, with CP185, in the assay with CP203, in the assay on CP215 and with CP237 was “inactive” in each case. For the same compound, the Potency entry in the assay on CP238, in the assay with CP247, with CP250, in the assay with CP260 and in the assay on CP265 was “inactive” each time. Besides, the compound was classed as inactive with CP191, in the assay with CP192, in the assay on CP194, in the assay with CP201, in the assay with CP211 and in the assay on CP217. Moreover, the compound was called inactive in the assay with CP252, with CP256 and in the assay on CP262.

As to `COc1ccc(NS(=O)(=O)c2ccc(N)cc2)nn1`, the Potency result in the assay on ATS95, with C2A, in the assay on CP185, in the assay with CP203, in the assay on CP215 and in the assay on CP237 was “inactive” throughout. In addition, the Potency entry in the assay with CP238, in the assay on CP247, with CP250, in the assay with CP260 and in the assay with CP265 was “inactive” in each case. For the same compound, the result in the assay with CP191, with CP192, with CP194, with CP201, in the assay on CP211 and with CP217 was inactive. Besides, the compound was called inactive with CP252, in the assay on CP256 and in the assay with CP262.

With `CCCCCCCCCCCCCCCCC(C(=O)O)C(O)(CC(=O)O)C(=O)O` (stereo not given), the Potency entry in the assay on ATS95, with C2A, with CP185, in the assay on CP203, with CP215 and in the assay on CP237 was “inactive” each time. In addition, the Potency entry in the assay on CP238, with CP250, in the assay with CP260 and with CP265 was “inactive” in each case. For the same compound, the outcome in the assay on CP191, with CP192, in the assay with CP194, in the assay with CP201, in the assay with CP211 and with CP217 was inactive. The result with CP252, in the assay on CP256 and in the assay with CP262 was inactive. Further, the Potency in the assay on CP247 is 11.2 µM (active).

`CCOC(=O)c1cccnc1`: the Potency entry with ATS95, in the assay with C2A, in the assay with CP185, in the assay on CP203, in the assay on CP215 and with CP237 was “inactive” each time. Further, the Potency result with CP238, in the assay on CP247, in the assay on CP250, in the assay with CP260 and in the assay on CP265 was “inactive” each time. For the same compound, the compound was called inactive in the assay on CP191, with CP192, in the assay with CP194, in the assay with CP201, in the assay on CP211 and in the assay with CP217. Also, the compound was classed as inactive in the assay with CP252, in the assay with CP256 and with CP262.

For `CC(=O)Oc1cccc(C)c1`, the Potency result with ATS95, with C2A, with CP185, with CP203, with CP215 and with CP237 was “inactive” in each case. Further, the Potency entry in the assay on CP238, in the assay with CP247, with CP250, with CP260 and in the assay with CP265 was “inactive” in each case. The result with CP191, in the assay on CP192, in the assay with CP194, in the assay on CP201, in the assay with CP211 and with CP217 was inactive. Further, the compound was classed as inactive in the assay on CP252, with CP256 and in the assay on CP262.

`CC(C)=CCC/C(C)=C/CO`: the Potency result in the assay on ATS95, in the assay with C2A, with CP185, in the assay on CP203, with CP215 and in the assay with CP237 was “inactive” throughout. Besides, the Potency result in the assay with CP238, in the assay with CP247, in the assay on CP250, with CP260 and in the assay with CP265 was “inactive” in each case. In addition, the compound was called inactive with CP191, in the assay on CP192, with CP194, with CP201, in the assay with CP211 and in the assay on CP217. In addition, the outcome in the assay on CP252, with CP256 and with CP262 was inactive.

Regarding `O=C(NCN1CCOCC1)c1cnccn1`, the Potency result in the assay with ATS95, with C2A, in the assay on CP185, with CP203, in the assay with CP215 and with CP237 was “inactive” throughout. The Potency entry in the assay with CP238, with CP247, with CP250, in the assay on CP260 and in the assay on CP265 was “inactive” in each case. Moreover, the outcome in the assay on CP191, in the assay on CP192, with CP194, with CP201, in the assay on CP211 and in the assay with CP217 was inactive. Moreover, the result in the assay on CP252, in the assay with CP256 and in the assay on CP262 was inactive.

These data come from PubChem BioAssay (NCATS).
